Measured values from PubChem BioAssay.
Active and inactive are the calls of the source.

How the values were obtained:
[1] = test system: Plasmodium falciparum Sir2 (PF13_0152, Sir2A); assay: Plasmodium falciparum Sir2A binding compounds – biochemical, small-molecule microarray, 635 nm fluorescence, primary screen (AID 1098); details: fluorescence 635 nm, higher = more signal;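 note: score merges spot fluorescence intensity with its signal-to-noise ratio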
[2] = probe aDKK1 binding to arrayed compounds – biochemical, biotinylated probe, 635/667 nm fluorescence, primary screen (AID 1099); details: small-molecule microarray, higher = more signal;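 note: score merges 667nm spot fluorescence with signal to noise across triplicate slides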
[3] = probe aCHRDL2 binding to arrayed compounds – biochemical, biotinylated probe, 635/667 nm fluorescence, primary screen (AID 1100); details: small-molecule microarray, higher = more signal
[4] = change in splice reporter luminescence, either direction, cell-based, HEK293, spliceosome inhibition project, primary screen (AID 1101); details: HEK293 splicing luciferase reporter, 24 h, higher = more signal, called active from +8 up or from −8 down;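 note: HEK293 cells carrying a splicing-competent luciferase reporter gene; test concentration not given here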
[5] = target: Fibroblast growth factor 10 (Homo sapiens) (UniProt O15520); assay: compounds binding fibroblast growth factor 10 – biochemical, small-molecule microarray, 635 nm fluorescence, primary screen (AID 1102); details: FGF10 binding, fluorescence 635 nm, higher = more signal
Fibroblast growth factor 10 (Homo sapiens), sequence (O15520 whole entry, looked up): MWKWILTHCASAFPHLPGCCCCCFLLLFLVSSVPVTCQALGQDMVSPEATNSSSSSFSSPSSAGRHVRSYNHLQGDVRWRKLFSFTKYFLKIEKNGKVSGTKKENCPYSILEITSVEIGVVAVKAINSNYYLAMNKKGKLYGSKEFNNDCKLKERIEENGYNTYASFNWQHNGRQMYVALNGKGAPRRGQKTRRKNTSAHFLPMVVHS

[6] = test system: glycogen synthase kinase-3 (GSK3A per assay name; protocol says GSK3B); assay: compounds binding glycogen synthase kinase-3 – biochemical, small-molecule microarray, 635 nm fluorescence, GSK3A, primary screen (AID 1103); details: fluorescence 635 nm, higher = more signal; note: the record names both GSK3A and GSK3B
[7] = target: Epidermal growth factor receptor (Homo sapiens) (UniProt P00533); assay: compounds binding epidermal growth factor receptor – biochemical, small-molecule microarray, 635 nm fluorescence, primary screen (AID 1104); details: EGFR binding, higher = more signal;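 note: score merges 667 nm emission intensity with spot signal to noise over triplicate slides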
Epidermal growth factor receptor (Homo sapiens), sequence (P00533 whole entry, looked up): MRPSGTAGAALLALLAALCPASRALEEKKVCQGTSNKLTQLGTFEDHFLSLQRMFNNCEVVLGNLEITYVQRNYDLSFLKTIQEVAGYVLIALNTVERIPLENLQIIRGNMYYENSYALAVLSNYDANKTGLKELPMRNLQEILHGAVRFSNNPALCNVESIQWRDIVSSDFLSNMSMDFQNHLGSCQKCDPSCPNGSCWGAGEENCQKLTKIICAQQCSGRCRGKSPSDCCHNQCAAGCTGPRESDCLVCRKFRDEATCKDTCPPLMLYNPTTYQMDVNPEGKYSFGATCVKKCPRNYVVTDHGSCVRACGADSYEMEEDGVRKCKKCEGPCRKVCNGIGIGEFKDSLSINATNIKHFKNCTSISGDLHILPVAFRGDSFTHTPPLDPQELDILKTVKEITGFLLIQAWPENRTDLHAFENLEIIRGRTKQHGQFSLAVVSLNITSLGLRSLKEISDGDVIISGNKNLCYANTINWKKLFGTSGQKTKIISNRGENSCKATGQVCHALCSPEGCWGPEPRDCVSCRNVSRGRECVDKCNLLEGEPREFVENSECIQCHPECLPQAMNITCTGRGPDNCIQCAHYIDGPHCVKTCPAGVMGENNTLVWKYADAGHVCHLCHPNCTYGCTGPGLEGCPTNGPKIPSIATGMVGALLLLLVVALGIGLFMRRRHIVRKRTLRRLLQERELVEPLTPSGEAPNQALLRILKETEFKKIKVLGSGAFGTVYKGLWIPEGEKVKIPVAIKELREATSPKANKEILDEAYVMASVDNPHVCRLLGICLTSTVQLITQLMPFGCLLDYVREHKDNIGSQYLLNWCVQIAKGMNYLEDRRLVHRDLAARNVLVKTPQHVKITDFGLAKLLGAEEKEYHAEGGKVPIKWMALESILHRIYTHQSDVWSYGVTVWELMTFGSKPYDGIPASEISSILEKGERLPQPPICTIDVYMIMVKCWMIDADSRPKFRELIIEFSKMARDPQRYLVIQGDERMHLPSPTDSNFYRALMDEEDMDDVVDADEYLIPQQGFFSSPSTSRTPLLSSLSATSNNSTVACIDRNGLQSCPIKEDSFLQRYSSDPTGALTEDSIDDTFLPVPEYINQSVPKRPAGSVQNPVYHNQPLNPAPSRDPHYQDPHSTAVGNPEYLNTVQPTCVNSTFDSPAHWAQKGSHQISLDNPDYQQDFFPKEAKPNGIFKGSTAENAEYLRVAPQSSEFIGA

[8] = target: Follistatin-related protein 3 (Homo sapiens) (UniProt O95633); assay: compounds binding follistatin-related protein 3 – biochemical, small-molecule microarray, 635 nm fluorescence, primary screen (AID 1105); details: FSTL3 binding, higher = more signal;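 note: score merges emission near 667 nm and signal to noise per printed spot across three slides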
Follistatin-related protein 3 (Homo sapiens), sequence (O95633 whole entry, looked up): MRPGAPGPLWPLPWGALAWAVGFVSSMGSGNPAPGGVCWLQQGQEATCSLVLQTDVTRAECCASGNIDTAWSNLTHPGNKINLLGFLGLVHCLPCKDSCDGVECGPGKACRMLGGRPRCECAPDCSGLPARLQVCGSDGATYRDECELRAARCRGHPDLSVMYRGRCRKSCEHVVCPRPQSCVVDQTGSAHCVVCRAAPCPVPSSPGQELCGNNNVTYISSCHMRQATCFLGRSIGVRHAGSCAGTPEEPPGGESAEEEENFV

[9] = target: Dickkopf-related protein 1 (Homo sapiens) (UniProt O94907); assay: small molecules binding DKK1 protein – biochemical, small-molecule microarray, 635 nm fluorescence scan, primary screen (AID 1106); details: higher = more signal;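 note: score merges emission near 667 nm with signal to noise over three replicate slides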
Dickkopf-related protein 1 (Homo sapiens), sequence (O94907 whole entry, looked up): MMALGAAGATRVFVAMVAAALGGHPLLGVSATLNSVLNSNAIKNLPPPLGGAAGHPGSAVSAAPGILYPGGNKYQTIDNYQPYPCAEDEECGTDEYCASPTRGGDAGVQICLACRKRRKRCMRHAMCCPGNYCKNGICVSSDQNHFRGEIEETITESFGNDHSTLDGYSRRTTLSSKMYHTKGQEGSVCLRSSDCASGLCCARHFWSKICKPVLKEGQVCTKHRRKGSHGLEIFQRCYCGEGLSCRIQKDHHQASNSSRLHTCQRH

[10] = test system: Inhibin beta A chain (activin A); assay: small molecules binding activin A – biochemical, small-molecule microarray, 635 nm fluorescence scan, primary screen (AID 1107); details: INHBA, higher = more signal;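 note: mouse activin A protein probed at 4.33 µg/mL on printed slides; score merges bound-protein fluorescence near 667 nm with spot signal-to-noise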
[11] = test system: Human papillomavirus type 1a protein E7 (residues 44-93); assay: small molecules binding HPV E7 44-93 – biochemical, small-molecule microarray, residues 44-93, 635 nm fluorescence, primary screen (AID 1108); details: fluorescence 635 nm, higher = more signal;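 note: E7 fragment applied at 1 µg/mL in TBST for 1 h at 4 C; score combines spot fluorescence with its signal to noise ratio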
[12] = hepatitis C replication reporter changes, two-sided – Huh7 cells, luciferase reporter, HCV replication inhibitor project, primary screen (AID 1109); details: Huh7 HCV replicon luciferase reporter, 48 h; higher = more signal;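 note: huh7 hepatoma cells harbouring a luciferase neomycin HCV replicon reporter; luciferase luminescence as measure of HCV replicon replication; test concentration not given here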
[13] = target: Left-right determination factor 2 (Homo sapiens) (UniProt O00292); assay: small molecules binding LEFTY2 protein – biochemical, small-molecule microarray, 635 nm fluorescence scan, primary screen (AID 1110); details: higher = more signal
Left-right determination factor 2 (Homo sapiens), sequence (O00292 whole entry, looked up): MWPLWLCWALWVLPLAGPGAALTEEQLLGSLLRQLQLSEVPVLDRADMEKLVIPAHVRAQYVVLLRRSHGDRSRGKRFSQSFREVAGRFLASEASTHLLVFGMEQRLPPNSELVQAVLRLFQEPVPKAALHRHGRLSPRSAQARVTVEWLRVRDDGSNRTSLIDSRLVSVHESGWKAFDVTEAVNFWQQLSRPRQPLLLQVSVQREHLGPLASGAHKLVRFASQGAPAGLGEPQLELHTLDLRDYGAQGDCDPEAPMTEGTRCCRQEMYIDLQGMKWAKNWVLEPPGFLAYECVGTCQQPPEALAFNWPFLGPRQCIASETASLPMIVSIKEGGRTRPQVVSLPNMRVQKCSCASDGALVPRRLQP

[14] = target: Calmodulin-1 (Homo sapiens) (UniProt P0DP23); assay: small molecules binding calmodulin-1 with EGTA – biochemical, small-molecule microarray, Cy5-labelled CALM1, profiling panel (AID 1111); details: Cy5-CALM1 binding fluorescence, higher = more signal;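 note: labelled calmodulin applied in Tris saline Tween buffer holding calcium plus EGTA and DTT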
[15] = target: Calmodulin-1 (Homo sapiens) (UniProt P0DP23); assay: small molecules binding Ca-loaded calmodulin-1 – biochemical, small-molecule microarray, Cy5-labelled CALM1, plus calcium, artefact control for SMM control-protein annotation, profiling panel (AID 1112); details: Cy5-CALM1 binding fluorescence, higher = more signal;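 note: score merges spot fluorescence with signal to noise from triplicate slides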
[16] = probe aWnt5a binding to arrayed compounds – biochemical, biotinylated probe, 635/667 nm fluorescence, primary screen (AID 1113); details: small-molecule microarray, higher = more signal;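 note: score merges 667 nm fluorescence intensity with signal-to-noise per printed feature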
[17] = probe aShh binding to arrayed compounds – biochemical, biotinylated probe, 635/667 nm fluorescence, primary screen (AID 1114); details: small-molecule microarray, higher = more signal;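 note: probe is biotin-labelled aShh protein from a stem cell growth factor screen; measures binding of labelled protein to compounds printed on the slide; score merges feature fluorescence at 667 nm with signal-to-noise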
[18] = probe aNog binding to arrayed compounds – biochemical, biotinylated probe, 635/667 nm fluorescence, primary screen (AID 1115); details: small-molecule microarray, higher = more signal;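 note: probe is biotinylated aNog protein used at 0.15 µg/mL for 1 h at 4 C; z-score combines 667 nm fluorescence of each spot with its signal to noise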
[19] = target: Torsin-1A-interacting protein 1 (Homo sapiens) (UniProt Q5JTV8); assay: compound microarray binding of lysate hLAP1 – cell lysate, small-molecule microarray, COS7 lysate, 635/667 nm fluorescence, primary screen (AID 1116); details: 635 nm fluorescence, higher = more signal
Torsin-1A-interacting protein 1 (Homo sapiens), sequence (Q5JTV8 whole entry, looked up): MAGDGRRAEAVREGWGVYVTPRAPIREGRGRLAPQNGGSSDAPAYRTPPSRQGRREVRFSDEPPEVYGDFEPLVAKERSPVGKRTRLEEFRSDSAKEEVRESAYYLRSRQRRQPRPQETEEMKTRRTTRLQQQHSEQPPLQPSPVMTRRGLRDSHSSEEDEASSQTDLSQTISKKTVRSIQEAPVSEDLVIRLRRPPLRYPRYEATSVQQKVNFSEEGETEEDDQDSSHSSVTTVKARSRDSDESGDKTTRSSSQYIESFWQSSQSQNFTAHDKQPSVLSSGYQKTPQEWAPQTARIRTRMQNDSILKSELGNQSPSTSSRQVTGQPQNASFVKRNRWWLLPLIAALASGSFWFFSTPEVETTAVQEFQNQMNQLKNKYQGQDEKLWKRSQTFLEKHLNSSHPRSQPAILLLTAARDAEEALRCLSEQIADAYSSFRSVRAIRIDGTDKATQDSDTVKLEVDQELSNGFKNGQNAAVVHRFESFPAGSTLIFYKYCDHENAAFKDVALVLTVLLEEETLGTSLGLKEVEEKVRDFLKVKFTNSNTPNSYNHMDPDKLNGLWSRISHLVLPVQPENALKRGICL

[20] = target: Alpha-bungarotoxin (Bungarus multicinctus) (UniProt P60615); assay: compounds binding labelled alpha-BTX control protein – biochemical, small-molecule microarray, Alexa647 label, 635/667 nm fluorescence, artefact control for SMM control protein annotation, profiling panel (AID 1117); details: alpha-BTX-A647 binding fluorescence, higher = more signal
Alpha-bungarotoxin (Bungarus multicinctus), sequence (P60615 whole entry, looked up): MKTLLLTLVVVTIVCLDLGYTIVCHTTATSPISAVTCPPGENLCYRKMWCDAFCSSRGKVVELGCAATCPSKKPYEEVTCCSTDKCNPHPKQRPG

| SMILES | composite z-score [1] | composite z-score [2] | composite z-score [3] | z-score [4] | composite z-score [5] | composite z-score [6] | composite z-score [7] | composite z-score [8] | composite z-score [9] | composite z-score [10] | composite z-score [11] | z-score [12] | composite z-score [13] | composite z-score [14] | composite z-score [15] | composite z-score [16] | composite z-score [17] | composite z-score [18] | composite z-score [19] | composite z-score [20] |
| --- | --- | --- | --- | --- | --- | --- | --- | --- | --- | --- | --- | --- | --- | --- | --- | --- | --- | --- | --- | --- |
| CC(C)c1ccc(NN2C(C(O)c3ccco3)C=CC3C(=O)N(c4ccccc4)C(=O)C32)cc1 (stereo not given) | 1.02 | 0.978 | 1.09 | 0.165 (inactive) | 0.783 | 1.3 | 0.0401 | 1.22 | 0.191 | 1.14 | 0.729 | 3.21 | 0.183 | 2.07 | 0.941 | 0.0629 | 0.279 | 1.47 | 0.93 | 2.69 |
| CO[C@H]1O[C@H](CO)[C@@H](OC(=O)c2ccc(Br)cc2)[C@@H]2OC(=O)[C@@H](Cc3ccc4ccccc4c3)C/C=C/C[C@H](Cc3ccc4ccccc4c3)C(=O)O[C@@H]12 | 0.995 | 0.463 | 0.769 | -0.83 (inactive) | 0.429 | 0.548 | -0.567 | 0.323 | -0.54 | 0.588 | 0.872 | -1.13 | -0.255 | 1.29 | -0.145 | -0.0894 | -0.16 | -0.241 | 1.22 | 0.528 |
| COC(=O)Cn1c(C(=O)N2CCCC2)cc2c1C[C@H]1CN(C(=O)c3ccccc3)[C@@](Cc3ccc(F)cc3)(C(=O)OC)[C@@H]21 | 0.643 | 0.222 | -0.0982 | -1.13 (inactive) | -0.134 | -0.576 | 0.588 | 0.412 | -0.181 | 0.675 | -0.137 | -1.32 | -0.0715 | 1.15 | 0.153 | -0.0405 | -0.0738 | -0.298 | 0.943 | -0.155 |
| NC(=O)NCC#Cc1ccc2c(c1)[C@]1(C(=O)N2)[C@H](c2ccc(O)cc2)N2[C@H](c3ccccc3)[C@H](c3ccccc3)OC(=O)[C@H]2[C@@H]1C(=O)Nc1nc2ccccc2s1 | 0.836 | 0.645 | 0.985 | 1.11 (inactive) | 1.25 | 0.0394 | 0.581 | 1.05 | 0.666 | 1.17 | 0.89 | -1.27 | 0.413 | 0.563 | 0.229 | 0.168 | 0.246 | 0.563 | 0.633 | 1.23 |
| O=C(CCCCCCC(=O)Nc1ccccc1)N/N=C/c1ccccc1 | 0.45 | -0.176 | -0.311 | -0.519 (inactive) | -0.136 | -0.401 | 0.0504 | -0.41 | 0.328 | 0.18 | -0.162 | -0.529 | 0.229 | -0.507 | -0.491 | -0.18 | 0.0224 | -0.216 | 0.255 | -0.454 |
| O=C1OCCC=C[C@H]2OC34C=CCN(c5ccc(Cl)cc5)C(=O)[C@H]3N(CCCCCO)C(=O)[C@@H]4C12 (stereo not given in full) | 1.87 | -0.0263 | 0.255 | -0.443 (inactive) | -0.315 | 0.0788 | -0.935 | -0.713 | -0.172 | 0.883 | -0.357 | 0.312 | -0.639 | -0.262 | -0.137 | -0.0512 | -0.0769 | 0.496 | 0.681 | -0.702 |
| CC(C)(C)OC(=O)CC[C@]1(C(=O)N2CCOCC2)N=C(c2ccc(OCCCO)cc2)O[C@H]1c1ccccc1 | 1.65 | 0.126 | 0.417 | 0.12 (inactive) | 1.05 | 0.488 | -0.433 | 0.0033 | -0.158 | 0.456 | 0.79 | -0.304 | -0.356 | 0.0137 | -0.031 | -0.0459 | -0.27 | -0.375 | 1.07 | 0.109 |
| CCOc1cc(C(O)C2C=CC3C(=O)N(C)C(=O)C3N2N2CCCCC2)ccc1O (stereo not given) | 1.56 | 0.637 | 0.101 | 0.377 (inactive) | 0.264 | -0.37 | 0.287 | 0.276 | 0.164 | 0.898 | 0.0912 | 0.403 | 0.298 | -0.0003 | -0.393 | 0.0173 | 0.199 | 0.243 | -0.283 | 0.676 |
| NC(=O)NCC#Cc1ccc2c(c1)[C@]1(C(=O)N2)[C@H](C(=O)O)[C@H]2C(=O)O[C@H](c3ccccc3)[C@H](c3ccccc3)N2[C@@H]1c1ccccc1OCCO | 1.37 | 0.689 | 0.677 | -1.14 (inactive) | 0.991 | 0.558 | 0.363 | 1.01 | 0.351 | 1.4 | 0.497 | 0.393 | 0.28 | 2.05 | 1.01 | 0.0354 | -0.412 | 0.91 | 1.45 | 3.27 |
| CC(C)CNC(=O)[C@@H]1c2ccccc2C(=O)N(Cc2cc(F)cc(C(F)(F)F)c2)[C@H]1c1ccc(CO)cc1 | 0.311 | 0.806 | 1.01 | -0.621 (inactive) | 0.301 | 0.13 | -0.315 | 0.328 | 0.258 | 0.669 | -0.0365 | -0.604 | -0.0784 | 0.0981 | -0.025 | -0.0459 | 0.0639 | -0.579 | 0.662 | -0.694 |
| COc1ccc(C(O)C2C=CC3C(=O)N(c4ccccc4)C(=O)C3N2Nc2ccc(C#N)cc2)c2ccccc12 (stereo not given) | 1.2 | 0.585 | 0.917 | 1.8 (inactive) | 0.581 | 0.811 | -0.0239 | 0.733 | 0.138 | 0.675 | 0.596 | -0.46 | -0.199 | 2.63 | 1.07 | 0.0388 | -0.0709 | 1.45 | 1.83 | 1.68 |
